OTUD3 inh: blocks human OTUD3 ubiquitin-rhodamine cleavage. Q5T2D3. purified OTUD3, Ub-rhodamine fluorescence, 2 h. inhibition, % at 25 µM. 47,000 tested, 0.7% active. AID 1645858
USP30 inh: inhibitors of human USP30 deubiquitinase; purified USP30, Ub-rhodamine cleavage fluorescence; inhibition, % at 25 µM; 47,000 tested, 5.3% active
USP17 inh: inhibitors of human USP17 deubiquitinase; AID 1645855; 47,000 tested, 6.5% active; purified USP17, Ub-rhodamine cleavage fluorescence, 3 h; inhibition, % at 50 µM
USP28 inh: blocks human USP28 ubiquitin-rhodamine cleavage; purified USP28, Ub-rhodamine cleavage fluorescence, 30 min; inhibition, % at 25 µM; 47,000 tested, 3% active; AID 1645857
Large screens that a line does not name were inactive. Sampled rows, rich in hits. Any-hit rate of the full collection: about 11%. Cut-off read from the data, not from the text of the source: active = inhibition above about 30%; inactive = the rest.

Cc1nn(-c2ccccc2)cc1-c1noc(C(=O)NCCCc2ccccc2)n1	USP30 inh 32
Cn1cc(C2c3ccccc3C(=O)N2CC(=O)N2CCC(C(N)=O)CC2)c2ccccc21 (stereo not drawn)	none
CC(C)c1nc2c(c(=O)c3ccccc3n2C)c(=O)n1CCc1ccccc1	USP30 inh 49.7, USP28 inh 35.0
Cc1cc(C)n2nc(CN(Cc3ccccc3)C(=O)C(C)C)nc2n1	none (no result: USP30 inh, USP28 inh)
O=C1CN(C(=O)c2ccccc2)CC(O)CN1Cc1cccc(F)c1 (stereo not drawn)	none
c1ccc(Cn2ncc3c(SCc4nc5ccccc5[nH]4)ncnc32)cc1	USP30 inh 47
CN(C)c1ccc(C(=O)NCc2ccc3c(c2)CCO3)cc1	none
FC(F)(F)c1cnc(N2CCC(c3ncn[nH]3)CC2)c(Cl)c1	USP28 inh 43
O=C(Nc1ccc(F)cc1F)Nc1nccn(-c2cccc(F)c2)c1=O	none
O=C(NCC(O)c1ccc([N+](=O)[O-])cc1)c1cccc(S(=O)(=O)N2CCOCC2)c1 (stereo not drawn)	none
CN(C)c1cc(C(=O)NC2CCCCC2)nc2ccnn12	none
N#Cc1c(-c2ccc3c(c2)OCO3)ccn2nc(-c3ccco3)nc12	none
O=C(NCc1nnc(SCC(=O)N2CCN(c3ccccc3)CC2)o1)c1ccccc1F	none
COc1ccc(S(=O)(=O)N2CCC3(CC2)CC3c2nc(-c3cccnc3)no2)c(C)c1 (stereo not drawn)	USP30 inh 36
Cc1csc2ncc(C(=O)NCCc3ccc(Cl)cc3)c(=O)n12	USP17 inh 37
Cc1cc(C)n2cc(-c3sccc3Cl)c(C#N)c2n1	USP17 inh 33
CN(C(=O)c1cccc2cccnc12)c1nc2c(s1)CCc1occc1-2	USP17 inh 69.2
COc1ccc(Cl)cc1NC(=O)COC(=O)c1cc2ccccc2oc1=O	none
Cc1cc(O)cc2cc3c(c(O)c12)C(=O)CCC3O (stereo not drawn)	USP17 inh 51
COc1ccc(-c2nc3ccccc3o2)cc1NC(=O)Cc1ccc(OC)c(OC)c1	none
O=C(OCc1csc(-c2ccc(F)cc2)n1)c1ccc(CN2CCCC2=O)cc1	none
c1ccc(CSc2ncnc3c2nnn3Cc2ccccc2)cc1	none
O=C(Nc1cccc2ccccc12)N1CCC(c2nc3c(nnn3Cc3ccc(F)cc3)c(=O)[nH]2)CC1	USP30 inh 35.7, USP17 inh 90.9, USP28 inh 37.7
CCOC(=O)c1sc2nc(CN3CCc4ccccc4C3)[nH]c(=O)c2c1C	none
COc1ccc2c(c1)CCc1c-2n[nH]c1C(=O)N1CCN(c2ccccn2)CC1	none
Cc1ccc(-c2nnc3ccc(SCC(=O)N4CCCc5ccccc54)nn23)cc1	USP30 inh 30.4
Cc1cccc(CCC(=O)N2CCC(c3nc4ccccc4cc3C(N)=O)CC2)n1	none
Cc1ccc(-c2ncc(C(=O)Nc3ccc(Cl)cc3)c(-c3ccncc3)n2)cc1	none
Cc1ccc(NC(=O)c2ccccc2)c(=O)n1CC(=O)N1CCN(c2ccccc2F)CC1	USP30 inh 30 (no result: USP17 inh)
O=C(Nc1ccc2ccccc2n1)c1ccccc1Cl	none
O=C(COc1ccc(Cl)cc1)N1CCc2[nH]nc(-c3ccc(Cl)cc3)c2C1	USP30 inh 33.3
Cc1ccc(CNc2cc(-n3cccn3)ncn2)cc1	USP28 inh 31
O=C(CSc1nnc(CNC(=O)c2ccccc2F)o1)Nc1ccc(Br)cc1	USP17 inh 33
CCCN1C=NS(=O)(=O)c2cc(C(=O)Nc3ccc(OC)c(Cl)c3)ccc21	USP17 inh 51
Cc1nc(-c2ccc(C)c(S(=O)(=O)NC(C)C(=O)Nc3ccc(C)c(F)c3)c2)no1 (stereo not drawn)	USP30 inh 35.6
O=C(Nc1nnc(-c2ccc(F)cc2)s1)c1c(F)cccc1F	USP17 inh 41.1
Cc1cc(=O)n2[nH]c(-c3cccc4ccccc34)nc2n1	none
Cc1ccc(NC(=O)CSc2nnc(-c3ccncc3)o2)cc1F	USP17 inh 45.7
O=S(=O)(NNc1nc2ccccc2nc1C(F)(F)F)c1ccc(Br)cc1	USP30 inh 36
CC(=O)c1cccc(NC(=O)c2ccc3[nH]c4c(c3c2)CC(C)CC4)c1 (stereo not drawn)	USP17 inh 54.4
COc1ccc(CSc2nc3ccncc3n2CC(=O)Nc2ccc(C)cc2C)cc1	OTUD3 inh 33.7, USP30 inh 84.2, USP17 inh 72.1, USP28 inh 70.2
Cc1nc(-c2ccc(C(=O)O)cc2)cc(C2CCNC2)n1 (stereo not drawn)	none
CCc1noc(-c2ccc(OCC(=O)Nc3ccc(C)cc3C)cc2)n1	USP17 inh 51
COc1ccc(CC(=O)Nc2ccc(N3CCC(NCc4cn5cccc(C)c5n4)CC3)cc2)cc1	none
Cc1cc(C(=O)N[C@H]2[C@H](O)[C@H](O)C[C@@H]2c2ccc(C(F)(F)F)nc2)no1	none
CC(=O)Nc1ccc(-n2cnc(C(=O)N3CCCC(C)C3)c2)nc1 (stereo not drawn)	USP30 inh 41
C1CNCC(CCc2nc(N3CCCC3)nc3c2CNCC3)C1 (stereo not drawn)	USP28 inh 31
O=c1c2cnc3nc(-c4cccnc4)nn3c2ccn1C1CCCCC1	none
COc1ccc(NC(=O)COC(=O)c2cccc(S(=O)(=O)N(C)c3cccc(Cl)c3)c2)c(OC)c1	USP30 inh 33
COc1cccc(NC(=O)Nc2nccn(-c3ccc(F)cc3)c2=O)c1	USP17 inh 54
CNc1cccc(C2CN(Cc3ccc4c(c3)OCCO4)CCO2)n1 (stereo not drawn)	none (no result: USP30 inh, USP28 inh)
O=C(NCc1ccc(Cl)cc1)[C@@H]1Cc2nc[nH]c2CN1Cc1ccccc1	none (no result: USP17 inh)
CC1CCCN(C(=O)c2cn(-c3cc(Nc4ccccc4)ncn3)cn2)C1 (stereo not drawn)	none
O=C(CN1C(=O)CC(c2ccccc2)=Nc2ccccc21)NCc1ccccc1Cl	none
O=C(Nc1ccc2c(c1)CCC2)c1cc2ccccc2s1	USP28 inh 33
COc1ccc(CNc2c(S(=O)(=O)c3ccccc3)cnc3ccccc23)cc1	USP30 inh 35.1
O=S(=O)(c1cc(F)cc(F)c1)N1CCc2nc3ccccc3n2CC1	none
COc1cc([C@@H]2c3cc4c(cc3[C@H](O)[C@H]3COC(=O)[C@@H]23)OCO4)cc(OC)c1OC	USP30 inh 71, USP17 inh 63, USP28 inh 35
Cc1ccccc1OCC(=O)Oc1ccc(-n2cnnn2)cc1	none
Cc1ccc(-c2nnc(SCc3noc(CCC(=O)Nc4ccccc4)n3)o2)cc1	USP30 inh 40.0

Bioassay records as filed in PubChem.
